Our source for the activation, outcome and potentiation values is PubChem BioAssay.

Test [1] deals with TRPC4 beta (transient receptor potential cation channel C4), mouse. In words: TRPC4 cation channel opening, retest – cell-based, Fluo4 calcium, HEK293 TRPC4beta/mu-opioid, duplicates, 10 µM, confirmation (AID 2426;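 active means fluorescence ratio normalized to control raised more than 50% in primary screen plus both repeat runs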;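 on activation: percent rise of integrated ratio over buffer wells lacking compound which define 0%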). The following applies: Fluo4 calcium fluorescence, at 10 µM; active compounds read high.
Test [2] deals with transient receptor potential cation channel C4 beta (TRPC4), mouse. In words: TRPC4 cation channel opening, second retest – cell-based, second round, Fluo4, HEK293 TRPC4beta/mu-opioid, 1 µM, confirmation (AID 2461;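 active means primary screen active and over 50% activation in each of two duplicate runs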;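 on activation: 0% = wells without test compound as baseline of integrated fluorescence ratio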). The following applies: Fluo4 calcium fluorescence, at 1 µM; active compounds read high.
The subject of test [3] is TRPC4 (transient receptor potential cation channel C4 beta), mouse. In words: potentiation of DAMGO EC20 TRPC4 response – cell-based, second round, Fluo-4, HEK293 TRPC4beta/mu-opioid, 1 µM, confirmation (AID 2554;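 active means primary screen hit whose fluorescence ratio, in both repeats, exceeds the weak agonist control mean by 3 SD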). The following applies: DAMGO EC20, Fluo-4 calcium flux, at 1 µM; active compounds read high.
Test [4] concerns TRPC4 beta (transient receptor potential cation channel C4), mouse. In words: potentiation of DAMGO EC20 TRPC4 response – cell-based, Fluo-4, HEK293 TRPC4beta/mu-opioid, confirmation (AID 2555;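 active means primary screen hit whose calcium fluorescence ratio, in both repeats, exceeds the weak agonist control mean by 3 SD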). The following applies: DAMGO EC20, Fluo-4 calcium flux, at 10 µM; active compounds read high. In general terms: Calcium assays in cells follow changes in intracellular calcium, usually with a dye or a luminescent sensor.

Test [5] concerns the target Short transient receptor potential channel 4 (Mus musculus) (UniProt Q9QUQ5). In words: blockers of DAMGO-evoked TRPC4 calcium flux – cell-based, Fluo4, HEK293 TRPC4beta/mu-opioid, confirmation (AID 2636;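 active means calcium signal cut by more than 3 SD below the full-agonist control yet still positive, in both repeats and the earlier primary screen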). Conditions: at 10 µM; active compounds read high.
Test [6] shares this target. In words: blockers of DAMGO-evoked TRPC4 calcium flux – cell-based, second round, Fluo4, HEK293 TRPC4beta/mu-opioid, 1 µM, confirmation (AID 2637;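 active means calcium signal ratio cut to more than 3 SD under the fully stimulated control mean yet still positive, in both repeats and the primary screen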). The following applies: at 1 µM; active compounds read high.
For test [7] the target is unchanged. In words: potentiation of DAMGO-evoked TRPC4 calcium signal – cell-based, HEK293 TRPC4/mu-opioid, Fluo-4 calcium, EC20 DAMGO, dose response (AID 434941).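 Further: calcium entry triggered by an EC20 dose of DAMGO at the co-expressed mu-opioid receptor.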
Test [8] shares this target. In words: block of DAMGO-driven TRPC4 calcium entry – cell-based, HEK293 TRPC4/mu-opioid, Fluo-4 calcium, dose response (AID 434942;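 active means primary screen inhibitor hit that blocks the TRPC4 channel at some tested dose, yielding a dose curve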).
Test [9] addresses Short transient receptor potential channel 6 (Mus musculus) (UniProt Q61143). In words: TRPC6 blockade by TRPC4 inhibitor hits – cell-based, HEK293, membrane potential dye, duplicate, selectivity assay for TRPC4 inhibitor project, confirmation (AID 434948;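 active means active in primary screen and both duplicates, each dropping signal beyond three positive-control SD with fluorescence still positive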). The following applies: HEK293 TRPC6, membrane potential dye fluorescence, at 10 µM, stimulated with maximal-effect acetylcholine; active compounds read high.

For test [10] the target is unchanged. In words: TRPC6 opening by TRPC4 activator hits – cell-based, HEK293, membrane potential dye, duplicate, selectivity assay for TRPC4 activator project, confirmation (AID 434950;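 active means membrane potential signal rise above negative control mean plus 3 SD in both duplicates, also active in the earlier TRPC4 screen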;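 on activation: 0% = buffer only wells and 100% = acetylcholine maximal-effect wells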). The following applies: HEK293 TRPC6, membrane potential fluorescence, at 10 µM; activation: active compounds read high; outcome: activation.
The target is the same in test [11]. In words: positive modulators of mouse TRPC6 channel – HEK293 cells, membrane potential dye, duplicate, selectivity assay for TRPC4 potentiator project, confirmation (AID 434952;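 active means compound raising the membrane signal above positive-control mean plus 3 SD in both repeats, and a primary screen hit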). The following applies: HEK293 TRPC6, membrane potential dye fluorescence, at 10 µM, maximal acetylcholine added after compound; active compounds read high.
The target in test [12] is Short transient receptor potential channel 4 (Mus musculus) (UniProt Q9QUQ5). In words: calcium flux activators in TRPC4/5HT1a cells, counter-screen for TRPC4 activator project, cell-based, second counter screen, HEK293 TRPC4/5HT1a, Fluo-4 (AID 434977;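 active means calcium signal rise above buffer-control mean plus 5 SD in both duplicates, and also a hit in the primary screen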;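 on activation: plate controls were assay buffer for no effect and maximal serotonin response for full effect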). Conditions: Fluo-4 calcium flux, at 10 µM; active compounds read high.
Sequence of Short transient receptor potential channel 4 (Mus musculus) (Q9QUQ5 whole entry, looked up): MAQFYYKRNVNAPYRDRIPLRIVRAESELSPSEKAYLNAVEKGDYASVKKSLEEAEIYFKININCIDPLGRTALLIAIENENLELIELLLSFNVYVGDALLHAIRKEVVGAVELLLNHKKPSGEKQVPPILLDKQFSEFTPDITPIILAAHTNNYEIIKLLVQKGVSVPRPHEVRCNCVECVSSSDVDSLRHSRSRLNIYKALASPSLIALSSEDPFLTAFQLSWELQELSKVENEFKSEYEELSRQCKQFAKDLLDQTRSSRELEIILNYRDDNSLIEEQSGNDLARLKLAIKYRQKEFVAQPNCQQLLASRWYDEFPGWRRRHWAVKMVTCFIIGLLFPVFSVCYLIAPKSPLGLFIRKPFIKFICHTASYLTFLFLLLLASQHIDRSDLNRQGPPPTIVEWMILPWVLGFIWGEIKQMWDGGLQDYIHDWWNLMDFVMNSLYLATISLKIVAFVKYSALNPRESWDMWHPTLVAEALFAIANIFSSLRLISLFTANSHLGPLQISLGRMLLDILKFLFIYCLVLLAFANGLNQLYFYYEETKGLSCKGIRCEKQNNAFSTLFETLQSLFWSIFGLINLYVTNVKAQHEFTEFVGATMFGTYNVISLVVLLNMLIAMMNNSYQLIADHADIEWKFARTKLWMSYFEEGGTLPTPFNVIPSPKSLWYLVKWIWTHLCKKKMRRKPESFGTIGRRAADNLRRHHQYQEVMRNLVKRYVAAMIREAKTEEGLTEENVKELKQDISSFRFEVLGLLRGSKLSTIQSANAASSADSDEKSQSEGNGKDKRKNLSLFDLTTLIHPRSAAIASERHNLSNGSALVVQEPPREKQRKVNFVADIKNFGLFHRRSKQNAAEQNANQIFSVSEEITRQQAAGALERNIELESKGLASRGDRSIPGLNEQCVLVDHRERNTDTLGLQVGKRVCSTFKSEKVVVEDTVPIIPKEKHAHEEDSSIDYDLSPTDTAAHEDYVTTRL
Test [13] is described as follows: serotonin-gated TRPC4 signal block – cell-based, second counter screen, HEK293 TRPC4/5HT1a, Fluo-4, counter-screen for TRPC4 inhibitor project, confirmation (AID 434978;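 active means primary screen active whose calcium signal fell more than 3 SD beyond the full-serotonin control mean in both duplicate plates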;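 further: serotonin given first at submaximal then at maximal dose after compound preincubation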). Conditions: Fluo-4 calcium flux, at 10 µM, serotonin added to trigger calcium flux; active compounds read high. (In general: The purpose of a counterscreen is to sort out artefacts and off-target activity.)

Test [14] deals with TRPC4 (mouse), co-expressed with 5HT1a in HEK293. In words: enhancement of serotonin-evoked TRPC4 response – cell-based, second counter screen, HEK293 TRPC4/5HT1a, Fluo-4, counter-screen for TRPC4 potentiator project, confirmation (AID 434979;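 active means signal rise over 3 SD above mean of control wells given weak agonist, in both repeats and first screen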). The following applies: Fluo-4 calcium flux, at 10 µM, serotonin added at its EC20 dose; active compounds read high.
Test [15] in a line: nonspecific calcium rise without TRPC4 – cell-based, HEK293 mu-opioid receptor line, counter-screen for TRPC4 activator project, confirmation (AID 449723;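 active means hit in primary screen, with calcium signal over 5 SD above buffer well mean in both duplicates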;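 further: counter screen cells carry the mu-opioid receptor alone and lack TRPC4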). Conditions: HEK293 mu-opioid cells, Fluo-4 calcium fluorescence, at 10 µM; active compounds read high.
Test [16] can be described thus: nonspecific potentiation of DAMGO calcium response – cell-based, HEK293 mu-opioid receptor line, counter-screen for TRPC4 allosteric potentiator project, confirmation (AID 449724;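 active means calcium signal rise more than 3 SD above the low-dose agonist control mean, in both duplicate plates and the primary screen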;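 further: HEK293 cells carrying mu-opioid receptor only with no TRPC4 channel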). Conditions: HEK293 mu-opioid receptor cells, Fluo-4 calcium flux, at 10 µM, compound added before EC20 DAMGO stimulus; active compounds read high.

For part of these data: Potency and affinity values are given separately. Active and inactive are the calls of the source.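 How the source made its calls, unless noted: active means earlier screen potentiator hit that boosts the TRPC4 ion channel at some dose, with a dose response; inactive means no potentiation, no dose response, or not a prior hit.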

Sequence of Short transient receptor potential channel 6 (Mus musculus) (Q61143 whole entry, looked up): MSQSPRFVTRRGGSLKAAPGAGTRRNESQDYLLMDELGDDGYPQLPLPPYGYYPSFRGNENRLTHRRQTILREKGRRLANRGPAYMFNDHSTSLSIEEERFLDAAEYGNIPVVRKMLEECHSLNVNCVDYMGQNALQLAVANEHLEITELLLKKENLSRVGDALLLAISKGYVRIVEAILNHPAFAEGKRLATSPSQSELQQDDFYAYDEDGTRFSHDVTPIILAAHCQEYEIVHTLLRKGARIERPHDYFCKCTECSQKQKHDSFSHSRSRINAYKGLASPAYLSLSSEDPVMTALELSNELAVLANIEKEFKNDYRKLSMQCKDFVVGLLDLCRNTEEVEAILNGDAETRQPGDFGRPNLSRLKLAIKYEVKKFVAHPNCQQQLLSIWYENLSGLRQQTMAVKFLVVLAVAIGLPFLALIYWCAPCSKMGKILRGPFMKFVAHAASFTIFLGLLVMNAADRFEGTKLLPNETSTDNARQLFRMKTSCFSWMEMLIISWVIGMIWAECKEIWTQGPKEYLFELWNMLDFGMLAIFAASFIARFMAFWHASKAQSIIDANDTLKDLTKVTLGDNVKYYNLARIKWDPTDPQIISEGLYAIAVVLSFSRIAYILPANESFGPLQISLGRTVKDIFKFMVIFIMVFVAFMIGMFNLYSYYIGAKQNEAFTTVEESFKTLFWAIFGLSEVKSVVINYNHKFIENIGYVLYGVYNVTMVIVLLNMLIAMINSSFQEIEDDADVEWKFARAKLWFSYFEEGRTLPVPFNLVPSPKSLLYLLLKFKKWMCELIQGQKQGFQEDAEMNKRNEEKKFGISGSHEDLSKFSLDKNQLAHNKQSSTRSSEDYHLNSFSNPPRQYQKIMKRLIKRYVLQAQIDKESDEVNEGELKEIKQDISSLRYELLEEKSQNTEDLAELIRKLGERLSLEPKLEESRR

Regarding `COc1ccc(C(CNC(=O)C(C)c2ccc3cc(OC)ccc3c2)N(C)C)cc1` (stereo not given), the activation in test [1] is 243% (active); in test [2], 98% (active); in [10], 63% (active); in test [12], 8.72% (active). Moreover, the result in test [3], in [4], in [5], in test [6], in [7] and in test [8] was inactive. Besides, the outcome in test [9], in test [11], in test [13], in [14], in test [15] and in test [16] was inactive.
For the compound `CC(C)(C)c1ccccc1NC(=O)NC1CCN(Cc2c(F)cccc2Cl)CC1`, the values for the activation in [1], in test [10] and in test [12] were 121% (active), 36% (active) and 71.5% (active), respectively. Further, the result in test [2], in test [3], in [4], in [5], in test [6] and in test [7] was inactive. The outcome in [8], in test [9], in test [11], in test [13], in test [14] and in test [15] was inactive. Moreover, the result in test [16] was inactive.
Turning to `O=C(CCC1CCCC1)c1c(O)c2ccccc2oc1=O`, the activation is 222% (active) in test [1], 25% (active) in [10], 19.6% (active) in [12] and 51.5% (active) in test [15]. Further, the result in test [2], in [3], in [4], in [5], in test [6] and in test [7] was inactive. The result in test [8], in test [9], in [11], in test [13], in test [14] and in [16] was inactive.
`CCN(CC)CCCOc1ccc(Cl)c(Cl)c1`: the outcome in test [1], in test [2], in [5], in test [6], in [7] and in [8] was inactive. Further, the outcome in [9], in [11], in test [13], in test [15] and in [16] was inactive. Further, the potentiation is 31% (active) in test [3], 33% (active) in test [4] and 21.3% (active) in test [14]. For the same compound, the activation in test [10] was 48% (active); in test [12] it was 17.9% (active).
Turning to `CN1CCC(CNC(=O)Nc2ccccc2)(c2ccccc2)CC1`, the activation in [1] was 97% (active); in test [2], 52% (active). The result in [3], in test [4], in [5], in test [6], in test [7] and in test [8] was inactive. Besides, the call in test [9], in test [10], in test [11], in [12], in test [13] and in test [14] was inactive. Further, the result in test [15] and in test [16] was inactive.
Take `Cc1onc(-c2ccccc2)c1C(=O)NC(=S)NNC(=O)c1ccco1`: the activation in [1] was 142% (active); in test [10], 30.5% (active); in test [12] it was 51.5% (active). In addition, the result in [2], in test [3], in test [4], in test [5], in test [6] and in test [7] was inactive. In addition, the outcome in test [8], in [9], in test [11], in test [13], in test [14] and in test [15] was inactive. In addition, the result in [16] was inactive.
On to `CC(NCCC1(Cc2ccccc2Cl)CCOC(C)(C)C1)c1cccs1` (stereo not given), for which the activation in test [1] is 89% (active). Further, the result in test [2], in test [3], in test [4], in test [5], in [6] and in [7] was inactive. Also, the outcome in test [8], in test [9], in test [10], in test [11], in [12] and in test [13] was inactive. The result in test [14], in test [15] and in test [16] was inactive.
On to `CCOC(=O)C1(CCc2ccccc2)CCN(Cc2ccc(OC)cc2)CC1`, for which the activation was 101% (active) in test [1] and 77.5% (active) in test [10]. Also, the result in [2], in [3], in test [4], in test [5], in [6] and in [7] was inactive. Further, the outcome in test [8], in test [9], in test [11], in test [12], in [13] and in test [14] was inactive. Besides, the result in test [15] and in test [16] was inactive.
As for `Cn1c(CN2CCN(c3cccc(Cl)c3)CC2)nc2ccccc21`, the activation in [1] was 119% (active); in test [10] it was 49% (active). Moreover, the result in test [2], in test [3], in [4], in test [5], in test [6] and in test [7] was inactive. The outcome in test [8], in test [9], in test [11], in test [12], in test [13] and in test [14] was inactive. In addition, the result in test [15] and in [16] was inactive.
In the case of `COc1ccc(C(CNCC(=O)Nc2ccccc2F)N(C)C)cc1` (stereo not given), the outcome in [1], in test [3], in [4], in [5], in test [6] and in [7] was inactive. Moreover, the result in test [8], in test [9], in test [11], in test [12], in test [13] and in test [14] was inactive. Besides, the outcome in test [15] and in test [16] was inactive. Further, the activation was 105% (active) in test [2] and 59% (active) in test [10].
With `Cc1ccc(-n2cc(CNCCc3ncc(C)[nH]3)c(-c3ccc(F)cc3)n2)cc1`, the activation in test [1] is 177% (active); in [12], 14.9% (active). Besides, the result in test [2], in [3], in [4], in [5], in test [6] and in [7] was inactive. Further, the result in test [8], in [9], in [10], in test [11], in test [13] and in [14] was inactive. Besides, the result in test [15] and in test [16] was inactive.
`CCN1CCN(c2ccc(S(=O)(=O)N3CCCCC3)cc2NC(=O)COc2ccccc2)CC1`: the activation in test [1] was 157% (active); in [12], 16.8% (active). Also, the result in test [2], in test [3], in test [4], in [5], in [6] and in test [7] was inactive. Moreover, the result in test [8], in test [9], in test [10], in test [11], in [13] and in test [14] was inactive. The result in test [15] and in test [16] was inactive.
Turning to `Cc1cc(-c2nn(-c3ccccc3F)cc2CNCCc2cnc[nH]2)c(C)s1`, the results for the activation in test [1], in test [2] and in test [12] were 89% (active), 87% (active) and 39.8% (active), respectively. The result in [3], in test [4], in [5], in test [6], in test [7] and in test [8] was inactive. Further, the call in test [9], in [10], in [11], in [13], in test [14] and in test [15] was inactive. Also, the outcome in test [16] was inactive.
As to `O=C(C1CCCN(Cc2ccccc2)C1)N1CCc2ccccc2C1` (stereo not given), the activation in [1] was 105% (active); in test [2], 94% (active); in test [10], 71% (active); in test [12], 40.5% (active). For the same compound, the result in [3], in test [4], in test [5], in test [6], in [7] and in test [8] was inactive. Besides, the outcome in test [9], in [11], in test [13], in test [14], in test [15] and in [16] was inactive.
`CN1CCN(c2ccc(C(F)(F)F)cc2NC(=O)Nc2ccccc2)CC1`: the activation is 103% (active) in test [1] and 28.6% (active) in [12]. Besides, the result in test [2], in [4], in test [5], in [6], in test [7] and in test [8] was inactive. Moreover, the compound was classed as inactive in [9], in test [10], in test [11], in [13], in test [15] and in test [16]. The potentiation in test [3] was 24% (active); in test [14] it was 33.3% (active).
